In the library only some 4.2% were active in any assay of this set; here they are far more common.
Mtb FBA inh: inhibitors of M. tuberculosis fructose-bisphosphate aldolase. purified M. tuberculosis FBA, fluorescence read-out. inhibition, % at 1 µM. 360,000 compounds, 2.3% hits. AID 588726; in the data active = inhibition above about 27%;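 also: 0% = vehicle and 100% = reference inhibitor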
Mtb betalactam: beta-lactam sensitization of Mtb H37Rv. inhibition, % at 25 µM. M. tuberculosis H37Rv growth with meropenem, percent inhibition. 330,000 compounds, 0.27% hits; call rule not given here;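 also: growth measured after seven days incubation then overnight dye step; 0% = bacteria only wells and 100% = bacteria with antibiotic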
GDH-TPI inh: counter-screen for M. tuberculosis FBA inhibitors: GDH-TPI coupled enzymes | 360,000 compounds, 1.2% hits | inhibition, % at 4.8 µM | GDH-TPI coupled enzyme counterscreen, NADH absorbance;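 also: 0% = DMSO wells and 100% = wells lacking the enzyme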
CCHF vOTU inh-1: CCHFV vOTU protease inhibition. Pep-AMC fluorescence. inhibition, % at 11.5 µM. 370,000 compounds, 0.55% hits. AID 651958; also: 0% = vehicle wells with enzyme and 100% = no enzyme wells
RecA intein inh: inhibitors of M. tuberculosis RecA intein splicing. P9WHJ3. cell-free RecA intein splicing, fluorescence. inhibition, % (test concentration not listed). 290,000 compounds, 0.75% hits. AID 2221; in the data active = inhibition above about 30%;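 also: 0% = vehicle wells and 100% = reference inhibitor control wells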
Target sequence (P9WHJ3 whole entry, looked up): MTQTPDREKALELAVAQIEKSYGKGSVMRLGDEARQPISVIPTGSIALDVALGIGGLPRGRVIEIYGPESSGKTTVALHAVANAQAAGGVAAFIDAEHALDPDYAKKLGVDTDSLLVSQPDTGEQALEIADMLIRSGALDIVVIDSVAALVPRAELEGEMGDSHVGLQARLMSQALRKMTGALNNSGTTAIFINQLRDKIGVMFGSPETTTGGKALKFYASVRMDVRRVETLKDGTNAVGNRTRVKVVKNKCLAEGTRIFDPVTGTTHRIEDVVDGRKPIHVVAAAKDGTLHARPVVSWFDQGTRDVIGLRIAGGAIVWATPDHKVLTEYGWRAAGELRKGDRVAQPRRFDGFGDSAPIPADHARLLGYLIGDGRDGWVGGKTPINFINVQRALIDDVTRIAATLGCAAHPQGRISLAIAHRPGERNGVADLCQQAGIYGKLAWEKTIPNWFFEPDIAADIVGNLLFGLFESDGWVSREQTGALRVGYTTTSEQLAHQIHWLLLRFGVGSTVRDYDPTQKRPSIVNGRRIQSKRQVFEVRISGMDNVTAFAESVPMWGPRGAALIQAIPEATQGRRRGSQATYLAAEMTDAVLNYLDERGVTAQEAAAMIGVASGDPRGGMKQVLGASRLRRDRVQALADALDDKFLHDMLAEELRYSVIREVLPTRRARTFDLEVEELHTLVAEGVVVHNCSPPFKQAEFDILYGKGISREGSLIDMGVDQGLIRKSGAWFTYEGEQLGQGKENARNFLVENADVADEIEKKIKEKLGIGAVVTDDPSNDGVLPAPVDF
CCHF vOTU inh-2: CCHFV vOTU protease inhibition, confirmation; shares compounds with CCHF vOTU inh-1; Recombinant CCHFV vOTU, Pep-AMC fluorescence; inhibition, % at 11.5 µM; 1,900 compounds, 17% hits; AID 686976
Active calls of the source: *; . = not tested or not shown. Rule as the data show it, unless noted: active = inhibition above about 30%; inactive = the rest.

SMILES	Mtb FBA inh	Mtb betalactam	GDH-TPI inh	CCHF vOTU inh-1	RecA intein inh	CCHF vOTU inh-2
COc1cccc(NC2=C(NCCO)C(=O)c3ccccc3C2=O)c1	2	-3	9	35*	11	-2
Cc1cc(C)c(O)c(C(=O)CC2CC(=O)NC(=O)C2)c1	.	.	.	2	.	.
O=S(=O)(Nc1nc(-c2ccccc2)cs1)c1cccc(C(F)(F)F)c1	-2	4	-6	32*	4	12
O=C(NCc1ccc(F)cc1)c1ccc(S(=O)(=O)Nc2cccc(C(F)(F)F)c2)cc1	0	5	-3	30*	5	-11
CCOc1ccc(-n2nc(C(=O)NC3CCCCC3)c3ccccc3c2=O)cc1	1	8	6	-11	-3	.
N=c1c2c(-c3ccccc3)c(-c3ccccc3)n(CCc3ccccc3)c2ncn1CCO	.	.	.	7	.	.
CCOc1ccc(-n2c(=S)sc3c(=O)n(-c4ccccc4)c(SCC(=O)O)nc32)cc1	1	-3	18	10	-27	.
OCCN(Cc1ccccc1)CC(O)COc1ccc(-c2ccccc2)cc1 (stereo unspecified)	-1	72	1	30*	.	-12
C=CCNc1nc(N)c([N+](=O)[O-])c(Nc2ccccc2OC)n1	3	2	20	14	2	.
Fc1cccc(Cc2c(-c3ccco3)nc3c(Cl)cc(C(F)(F)F)cn23)c1	2	.	.	31*	.	-4
CCCCN1C[C@@H]2CSCCS(=O)(=O)N2C1=O	.	.	.	6	.	.
N#Cc1c(N)n(-c2ccccc2N)c2nc3ccccc3nc12	0	-5	14	65*	.	65*
CCOC(=O)[C@]12CCC=C1N(Cc1ccco1)C(=O)[C@H](CC(=O)NCc1cccs1)C2	.	.	.	33*	.	-24
O=C(Nc1cnc2ccccn2c1=O)c1ccc(F)cc1	-2	-2	24	3	-6	.
Cc1cccn2c(=O)c3cc(C#N)c(=O)n(-c4c(C)n(C)n(-c5ccccc5)c4=O)c3nc12	1	-4	7	6	.	.
CCOc1cc(Br)cc(C(c2c(C(=O)O)[nH]c3ccccc23)c2c(C(=O)O)[nH]c3ccccc23)c1O	1	2	16	43*	10	22
O=C(Oc1c(-c2ccccc2)oc2ccccc2c1=O)c1ccccc1	2	100	18	-12	-1	.
CCOc1cc(-c2nnc(-c3ccco3)o2)cc(OCC)c1OCC	22	10	-2	13	-2	.
Cc1cccc(NC2=C/C(=N/S(=O)(=O)c3cccs3)c3ccccc3C2=O)c1	-3	4	1	27	.	.
Nc1c(C(=O)OCC2CCCO2)c2nc3ccccc3nc2n1C1CCCCC1 (stereo unspecified)	14	2	8	2	23	.
COC(=O)c1nn(-c2ccccc2)c2nnc(Cc3ccc(C)cc3)c(=O)n12	5	2	-1	32*	-2	-16
CCN(c1cccc(C)c1)S(=O)(=O)c1c(C)[nH]c(=O)[nH]c1=O	0	9	6	-8	-1	.
Cc1nnc(N/N=C/c2cccc(C(F)(F)F)c2)n1N	-5	75	1	105*	1	-15
CCc1cccc(NC(=O)CN(C)S(=O)(=O)c2cccc3nsnc23)c1	-4	-11	2	36*	0	-3
Cc1ccc(NC2c3ccccc3C(=O)N2c2cccnc2)cc1 (stereo unspecified)	12	-2	12	-9	1	.
SMILES	Mtb FBA inh	Mtb betalactam	GDH-TPI inh	CCHF vOTU inh-1	RecA intein inh	CCHF vOTU inh-2
Cc1ccc(-n2c(O)c(/C=N/n3cnnc3)c3ccccc3c2=O)cc1	5	-4	11	6	-76	.
Cc1oc(-c2ccccc2Cl)nc1CSCC(=O)NC1CCCC1	1	9	-7	9	1	.
Cc1ccc(-n2ncc3c(NNC(=O)c4ccco4)ncnc32)c(C)c1	-4	12	8	-1	-6	.
CCN(CC)C(=O)c1ccc(C(CCOC(=O)Oc2ccccc2)c2ccc(OC)cc2)cc1 (stereo unspecified)	.	.	.	9	.	.
COc1cccc(/C=N/NC(=O)CNC(=O)c2ccc3c(c2)OCCO3)c1O	-2	-2	6	-1	-1	.
CC(C)C[C@H](NC(=O)c1[nH]cnc1C(=O)N[C@@H](Cc1ccccc1)C(=O)OCc1ccccc1)C(=O)OC(C)(C)C	-5	-2	5	30*	1	18
COc1ccc(N2CCN(C(=O)c3cn(C)c(=O)c4c3c3ccccc3n4C)CC2)cc1	1	89	15	.	.	.
COC(=O)[C@]12C[C@H](CC(=O)NCC34CC5CC(CC(C5)C3)C4)C(=O)N(CCc3ccc(OC)c(OC)c3)C1=C[C@H](C1CCCC1)O[C@@H]2C	.	.	.	17	.	.
O=[N+]([O-])c1cccc(/C=N\N=C2c3ccccc3-c3ccccc32)c1O	0	9	-2	9	2	.
CC1=C(C(=O)N2CCOCC2)CC(CC(=O)NCCCN(C)C)C(=O)N1Cc1ccc(F)cc1 (stereo unspecified)	-2	.	.	37*	.	-11
CN(C(=S)Nc1ccc(SC(F)F)cc1)c1ccc(O)cc1	-2	-1	-6	30*	-3	-29
CCCCCCCCN1C(=O)[C@@H](CC(=O)NCCCOCCCC)C[C@@]2(C(=O)OC)C1=C[C@H](COCc1ccccc1)O[C@@H]2C	.	.	.	30*	.	8
COc1ccc(-c2ccc3c(n2)CCCN3S(=O)(=O)c2c(C)noc2C)cc1	.	.	.	-9	.	.
CCOC(=O)c1cccc(NC(=O)CN(C)S(=O)(=O)c2ccc(F)cc2)c1	.	.	.	-7	.	.
COc1ccccc1NC(=O)c1ccc(NS(=O)(=O)c2ccc(F)c(F)c2F)cc1	-5	19	13	30*	1	-13
O=C1NNC(c2ccccc2)=N/C1=C\c1ccccc1Cl	1	.	-1	54*	.	43*
C#CCNC(=O)C[C@H]1C[C@@]2(C(=O)OC)C(=C[C@H](C3CCCC3)O[C@@H]2C)N(CCCCCCCC)C1=O	.	.	.	39*	.	23
Nc1c(C(=O)N2CCN(c3ccccc3)CC2)nnn1Cc1ccc(Cl)cc1	.	.	.	-1	.	.
CCCC(C)C(=O)NC1CCCCN(Cc2ccccc2C)C1=O (stereo unspecified)	.	.	.	-6	.	.
COc1cccc(NC(=O)/C=C/c2ccc(S(=O)(=O)N3CCOCC3)cc2)c1	5	9	4	30*	.	-17
Cc1ccc(CN2C(=O)C[C@@H](NC(=O)OCC3c4ccccc4-c4ccccc43)C/C=C\C2c2ccc(C)cc2)cc1 (stereo partly specified)	1	.	14	32*	.	-9
COC(=O)[C@@]12CCCCC3=C1N(CCC3)C(=O)[C@H]2CC(=O)NCc1cccs1	.	.	.	1	.	.
O=c1cc(-c2ccccc2)c2cc(Cl)c(O)c(CN3CCOCC3)c2o1	9	1	7	-4	-128	.
COc1cccc2cc(C(=O)NCc3ccco3)c(=O)oc12	1	47	12	-4	-2	.

Source: PubChem BioAssay
